Laboratory results published in PubChem BioAssay AID2685 (National Center for Advancing Translational Sciences (NCATS), 2010).
Out of some 320,000 compounds screened, about 2,100 (0.66%) were called active. Inconclusive results (about 53%) are left out. Calls follow the shape of the dose curve; as a rule, active = well fitted inhibition curve with a large enough effect in the signal ratio, with a control signal flat (not every such curve was filed as active); inconclusive = small, poorly fitted or top-dose-only effect, or effect the other way, or a change in a side signal; inactive = flat fitted curve, though single readings scatter; the % refers to the signal ratio. The list comes from a sample in which actives are over-represented; it also holds similar structures and randomly drawn compounds.

assay: qHTS Assay for Lipid Storage Modulators in Drosophila S3 Cells; conditions: BODIPY lipid droplet fluorescence, 18-24 h, cells fed with added oleic acid; cell number change: measured here: cell count max response; series mostly up to 46.1 µM; lipid storage change, negative = inhibition: at the top concentration;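 as to cell number change: cells counted by Cell Tracker Red CMTPX staining in the red channel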; as to lipid storage change, negative = inhibition: % is scaled to controls: 0 for no effect and ±100 for the full control effect
Outline: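 Laser-scanning cytometry quantifies lipid droplet accumulation (500–530 nm total intensity; droplet/cell object ratio) in oleic acid-fed (400 uM added) Drosophila S3 cells treated with a concentration series. 20 uM Triacsin C defined 100% inhibition.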
Potency is read from the fitted curve at half-maximal effect.

Q: For `CCCCCOCC(O)CCC(=O)NN` (stereo not given), which “lipid storage change, negative = inhibition” value is on record?
A: -1.04% (inactive)

Q: What about the cell number change of the same compound?
A: -19%

Q: Which “lipid storage change, negative = inhibition” value does the source give for `Cc1ccc(C(=O)NC2CCCCC2)cc1` here?
A: 19.6% (inactive)

Q: What about the cell number change of the same compound?
A: -6.85%

Q: Which “lipid storage change, negative = inhibition” value does the source give for `O=C1/C(=C/c2cccs2)SC(=S)N1CCCC(=O)N(CCO)c1ccccc1` here?
A: -14.3% (inactive)

Q: And the cell number change?
A: 6.09%

Q: With `CSc1ccccc1OCc1cc(C(=O)N(C)CC2COCCO2)no1` (stereo not given) as the compound, how does the “lipid storage change, negative = inhibition” value read?
A: -7.6% (inactive)

Q: And the cell number change?
A: 5.77%

Q: For `CCN(CCCNC(=O)C1CCN(S(=O)(=O)c2cnc[nH]2)CC1)c1ccccc1`, which “outcome” value is on record?
A: inactive

Q: For `COc1ccc(/C=N/Nc2nnc(-c3ncc[nH]3)c3ccccc23)cc1`, which “lipid storage change, negative = inhibition” value is on record?
A: -8.98% (inactive)

Q: And the cell number change?
A: -1.94%

Q: For `CCCN(CC1CC1)C(=O)COC(=O)c1[nH]c(C)c(C(=O)OCC)c1C`, which “lipid storage change, negative = inhibition” value is on record?
A: -1.78% (inactive)

Q: What about the cell number change of the same compound?
A: -17.3%

Q: With `COc1ccc2nc(N3CCN(C(=O)c4ccc([N+](=O)[O-])o4)CC3)sc2c1` as the compound, how does the Potency read?
A: 4.61 µM (active)

Q: Which results are given for `COc1ccc(NC(=O)c2cc3n(n2)C(C(F)(F)F)CC(c2ccc4c(c2)OCO4)N3)cc1OC` (stereo not given)?
A: Potency: 16.4 µM (active); cell number change: -18.2%

Q: For `CCCn1c(N)c(C(=O)CN(C)CC(=O)Nc2ccccc2C(F)(F)F)c(=O)[nH]c1=O`, which Potency is on record?
A: 7.31 µM (active)

Q: And the cell number change?
A: -17.2%

Q: Which results are given for `CCCCN1C(=O)/C(=c2\sc3nc(=O)c(-c4ccccc4)nn3c2=O)c2ccccc21`?
A: lipid storage change, negative = inhibition: -21.2% (inactive); cell number change: -10.9%

Q: With `CCN1CCN(S(=O)(=O)Cc2ccccc2Cl)CC1` as the compound, how does the “lipid storage change, negative = inhibition” value read?
A: -13.1% (inactive)

Q: And the cell number change?
A: -8.44%

Q: Which “lipid storage change, negative = inhibition” value does the source give for `O=C(Cc1cccc2ccccc12)Nc1ccc(N2CCOCC2)cc1` here?
A: -10.4% (inactive)

Q: What about the cell number change of the same compound?
A: -1.09%

Q: Which “outcome” value does the source give for `CC(C)NC(=O)c1ccccc1NC(=O)CS(=O)(=O)Cc1ccccc1` here?
A: inactive

Q: What about the cell number change of the same compound?
A: 14.5%

Q: For `CCc1nc(C)cn1S(=O)(=O)c1ccc([N+](=O)[O-])cc1`, which “lipid storage change, negative = inhibition” value is on record?
A: -3.24% (inactive)

Q: And the cell number change?
A: 7.81%

Q: Which “outcome” value does the source give for `COc1ccc(NC2CCCN(C(=O)c3ccc4nc(C)c(C)nc4c3)C2)cc1OC` (stereo not given) here?
A: inactive

Q: For `CCCCC(=O)NC(c1ccccc1OC)c1ccc2cccnc2c1O` (stereo not given), which “lipid storage change, negative = inhibition” value is on record?
A: -21.7% (inactive)

Q: And the cell number change?
A: -24%

Q: Which Potency does the source give for `COc1ccc(S(=O)(=O)N(C)CC(=O)NCc2ccc3c(c2)OCO3)cc1` here?
A: 2.06 µM (active)

Q: What about the cell number change of the same compound?
A: 16.1%

Q: Which results are given for `COc1ccc(C2=NN(C(=O)CSc3ncccn3)C(c3ccc(C)cc3)C2)cc1` (stereo not given)?
A: lipid storage change, negative = inhibition: -17% (inactive); cell number change: -13.1%

Q: For `CN(C)S(=O)(=O)c1ccc(NC(=O)c2ccc([N+](=O)[O-])cc2)cc1`, which “lipid storage change, negative = inhibition” value is on record?
A: -4.71% (inactive)

Q: What about the cell number change of the same compound?
A: -1.07%

Q: Which “lipid storage change, negative = inhibition” value does the source give for `CCN(CC)CCNC(=O)CCc1n[nH]c(=O)c2ccccc12` here?
A: -5.8% (inactive)

Q: And the cell number change?
A: -11.1%

Q: Which lipid storage change, negative = inhibition does the source give for `O=C(NCCS(=O)(=O)N1CCN(c2ccccc2)CC1)c1ccc(Br)o1` here?
A: 10.4% [at 0.0737 µM] (inactive)

Q: Which “lipid storage change, negative = inhibition” value does the source give for `COc1ccc(C)cc1NC(=O)C1CCCN(S(=O)(=O)c2cccc3nonc23)C1` (stereo not given) here?
A: 18.1% (inactive)

Q: For `CSc1ccccc1NC(=O)CN(c1cc(C)cc(C)c1)S(C)(=O)=O`, which “outcome” value is on record?
A: inactive

Q: Which “lipid storage change, negative = inhibition” value does the source give for `COC(=O)CC(NC(=O)C1CC1)c1ccc2c(c1)OCO2` (stereo not given) here?
A: 4.85% (inactive)

Q: With `CCOC(=O)c1cc(C(=O)NN)c(=O)[nH]c1C` as the compound, how does the “lipid storage change, negative = inhibition” value read?
A: -8.78% (inactive)

Q: And the cell number change?
A: -9.94%

Q: Which results are given for `O=C(CSc1nc2ccccc2o1)Nc1nncs1`?
A: Potency: 16.4 µM (active); cell number change: 24.7%

Q: For `CC(=O)N/N=C(\C)CC(=O)Nc1cccc2c1CCCC2`, which “lipid storage change, negative = inhibition” value is on record?
A: 18.2% (inactive)

Q: And the cell number change?
A: -11.4%

Q: Which “lipid storage change, negative = inhibition” value does the source give for `CC(=O)NC12CC3CC(C1)CC(C(=O)Nc1nc4ccc(S(C)(=O)=O)cc4s1)(C3)C2` here?
A: 4.01% (inactive)

Q: What about the cell number change of the same compound?
A: -1.02%

Q: What does the source list for `CCOC(=O)c1sc2nc(C)nc(SCC(=O)N(CC)C3CCS(=O)(=O)C3)c2c1C` (stereo not given)?
A: outcome: inactive; cell number change: -1.32%

Q: Which results are given for `CC(=O)N1N=C(c2ccccc2)OC12CCCC2`?
A: lipid storage change, negative = inhibition: 1.79% (inactive); cell number change: 3.13%

Q: Which Potency does the source give for `CCC(=O)N1CCN(c2ccc(Cl)cc2NC(=O)c2ccc([N+](=O)[O-])o2)CC1` here?
A: 5.8 µM (active)

Q: And the cell number change?
A: -10.1%

Q: Which “lipid storage change, negative = inhibition” value does the source give for `CS(=O)(=O)c1ccc(C(=O)Nc2ccc(N3CCOCC3)cc2)c(Cl)c1` here?
A: -24.8% (inactive)

Q: With `Cc1cc(NC(=O)c2ccc(S(=O)(=O)N3CCOCC3)cc2)nc2c1c(=O)oc1ccccc12` as the compound, how does the “lipid storage change, negative = inhibition” value read?
A: -20.6% (inactive)

Q: And the cell number change?
A: -0.276%

Q: For `CCn1c(SCC(=O)N(C)C2CCS(=O)(=O)C2)nnc1-c1ccccc1` (stereo not given), which “outcome” value is on record?
A: inactive

Q: And the cell number change?
A: -11.5%

Q: With `CN1CCN(S(=O)(=O)c2ccc(NC(=O)c3ccc(Br)s3)cc2)CC1` as the compound, how does the “lipid storage change, negative = inhibition” value read?
A: 18.6% (inactive)

Q: And the cell number change?
A: -9.91%

Q: What does the source list for `O=C(NCC(=O)N(Cc1ccccc1)C(C(=O)NC1CCCC1)c1ccncc1)c1ccco1` (stereo not given)?
A: lipid storage change, negative = inhibition: -5.7% (inactive); cell number change: -25%

Q: For `COc1ccc(NC(=O)CN2CCN(CC(=O)Nc3ccc(F)cc3)CC2)c(OC)c1`, which Potency is on record?
A: 18.4 µM (active)

Q: What about the cell number change of the same compound?
A: 21.1%

Q: With `COc1cccc(NC(=O)COc2ccc(C(=S)N3CCN(C)CC3)cc2OC)c1` as the compound, how does the Potency read?
A: 8.2 µM (active)

Q: With `CC(C)Cc1nnc(NC(=O)C2=COCCO2)s1` as the compound, how does the “lipid storage change, negative = inhibition” value read?
A: 3.82% (inactive)

Q: And the cell number change?
A: -9.23%

Q: With `COc1cc2c(cc1OC)C(=O)N1[C@H]3c4cc(Cl)ccc4OC[C@@H]3[C@H](c3ccccc3)[C@]1(C)C(=O)N2` as the compound, how does the Potency read?
A: 2.06 µM (active)

Q: What about the cell number change of the same compound?
A: -5.54%

Q: With `CCN(CC)C(=O)c1ccc2nc(-c3ccccc3)c(-c3ccccc3)nc2c1` as the compound, how does the “outcome” value read?
A: inactive

Q: What about the cell number change of the same compound?
A: -0.854%

Q: Which “lipid storage change, negative = inhibition” value does the source give for `COC(=O)C(C(=O)OC)C(C[N+](=O)[O-])c1ccc(OC)cc1` (stereo not given) here?
A: -0.0854% (inactive)

Q: And the cell number change?
A: -3.46%

Q: What does the source list for `Cc1cccc(NC(=O)/C=C/c2ccc([N+](=O)[O-])s2)c1`?
A: Potency: 20.6 µM (active); cell number change: -28.2%

Q: With `Fc1ccc(-c2ccc(/C=N\n3cnnc3)o2)cc1Cl` as the compound, how does the “lipid storage change, negative = inhibition” value read?
A: -5.43% (inactive)

Q: For `CCCN(CC1CC1)C(=O)COC(=O)c1oc2ccc(OCC)cc2c1C`, which Potency is on record?
A: 4.61 µM (active)

Q: And the cell number change?
A: 2.78%

Q: With `Clc1ccc(OCc2nc(-c3ccncc3)no2)c(Cl)c1` as the compound, how does the “outcome” value read?
A: inactive

Q: For `C[C@@H](NC(=O)c1nc[nH]c1C(=O)N[C@@H](Cc1ccccc1)C(=O)OCc1ccccc1)c1ccccc1`, which “lipid storage change, negative = inhibition” value is on record?
A: -0.678% (inactive)

Q: And the cell number change?
A: -24.1%
